# Screening data deposited in PubChem by several laboratories.
# TWEAK-Fn14 inh: inhibitors of TWEAK-Fn14 signaling, primary screen, luciferase reporter cells, uHTS; TWEAK-stimulated Fn14 reporter cells, luciferase luminescence, 8 h; inhibition, % at 10 µM; 360,000 tested, 2% active; in the data active = inhibition above about 50%
# TRPM1 prom inh: inhibitors of MITF-dependent TRPM1 promoter reporter, primary screen, cell-based, SK-MEL-5, single point, luciferase; 330,000 tested, 0.83% active; inhibition, % at 12.5 µM; AID 488899, 2010; SK-MEL-5 TRPM1 promoter luciferase, 24 h;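 active = mean inhibition across replicates of 60% or more, whatever share of single replicates reaches that level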
# TROY NFkB inh: inhibitors of TROY-driven NF-kB signaling, primary screen, Q293 LMP1-TROYcd cells, NF-kB luciferase, uHTS; Q293 LMP1-TROYcd NF-kB luciferase reporter, 4 h; inhibition, % at 10 µM; 360,000 tested, 0.98% active;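 active = compounds whose plate-normalised and pattern-corrected inhibition of the luciferase reporter signal at the single screening dose is 50% or more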
# Peg3 prom inh: Peg3 promoter-driven luciferase inhibitors, primary screen, cell-based, HeLa, luciferase luminescence; HeLa PEG-Prom luciferase reporter, overnight; inhibition, % at 20 µM; 360,000 tested, 1.7% active; AID 588405, 2011;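 active = inhibition of at least 50% at 20 µM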
# Shn3 3UTR inh: reduction of Shn3 3'UTR firefly luciferase signal, primary screen, Schnurri-3 inhibitor project, cell-based, Clone20 osteoblasts, set 2 | Clone20 osteoblast Shn3 3'UTR firefly luciferase, 24 h | inhibition, % at 12.5 µM | 360,000 tested, 0.52% active;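 active = mean inhibition of at least 75% with every replicate also reaching 75%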;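 note: 0% = median of neutral control wells and 100% = pilot-screen positive control compound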
# LMP1 NFkB inh: EBV LMP1-driven NF-kappaB luciferase reporter inhibitors, primary screen, cell-based, luminescence, single point; LMP1-induced NF-kappaB luciferase reporter cells; inhibition, % at 12.5 µM; 350,000 tested, 0.69% active; in the data active = inhibition above about 41%;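 note: 0% = neutral control wells and 100% = reference inhibitor control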
# Active calls of the source: *; · = no result given. A selection: hits, their analogues and other compounds. The true share with any hit is near 4.1%.
SMILES,TWEAK-Fn14 inh,TRPM1 prom inh,TROY NFkB inh,Peg3 prom inh,Shn3 3UTR inh,LMP1 NFkB inh
Cc1[nH]n(-c2ccccc2)c(=O)c1/C=N/NC(=O)c1ccccc1F,8,14,-24,1,42,25
Cc1cc(C)c(C#N)c(SCc2nnc(-c3ccccc3[N+](=O)[O-])o2)n1,-12,-15,45,-269,-28,-54
O=C(N/N=C/c1c[nH]c2ccccc12)c1sc2ccccc2c1Cl,-25,-36,-30,-230,-69,-21
COc1ccc(-n2c(SC(C)C(=O)Nc3ccc(NC(C)=O)cc3)nc3ccccc3c2=O)cc1OC (stereo not drawn),3,7,-44,2,4,6
CN(C)c1ccc(NC(=O)c2ccc(N3CCOCC3)nc2)cc1,-20,-39,-10,-189,-33,3
COc1ccccc1C(=O)NCCC(=O)NCCC12CC3CC(CC(C3)C1)C2,-9,-7,7,13,-1,-5
CC(=O)Nc1ccc(C2=NNC(=Nc3cccc(S(=O)(=O)N(C)C)c3)SC2)cc1,62*,-5,17,15,9,4
C=CC[C@H](CC(=O)N(CCO)Cc1ccccc1)C(=O)N[C@H](COC(=O)[C@@H](CC=C)Cc1ccc(F)cc1)Cc1c[nH]c2ccccc12,60*,3,40,61*,7,3
O=C(Cn1ccc(=O)[nH]c1=O)Nc1nccs1,0,·,-7,-16,-14,-2
Cn1nnnc1Sc1ncnc2scc(-c3cccc(C(F)(F)F)c3)c12,90*,75*,58*,95*,23,21
O=C1C(Cl)=C(NCCCO)C(=O)c2ccccc21,-23,84*,-26,-12,4,-3
S=C(NNc1ccnc2cc(Cl)ccc12)Nc1ccc(Cl)cc1Cl,7,65*,19,52*,88*,11
CN1CCN(CCCNC(=O)c2ccc(/C=C3/Sc4ccccc4N(Cc4cccc(Cl)c4)C3=O)cc2)CC1,-31,8,52*,84*,16,0
COc1ccccc1/C=C/C(=O)NCC(=O)N=Nc1c(O)[nH]c2ccccc12,-60,-10,8,-22,-4,-5
O=C(c1cc(C2CC2)nc2ccccc12)N1N=C(C(F)F)CC1(O)C(F)F (stereo not drawn),81*,13,-4,21,7,1
COc1cc(/C=C(/C#N)c2nc3ccccc3[nH]2)ccc1OCc1ccc(C(=O)O)o1,6,8,-7,1,2,9
COC(=O)C1=C(C)N(Cc2ccccc2)C(=NCCc2cccnc2)N[C@H]1c1ccccc1,-17,-9,1,-22,15,3
CC(=O)N(C1CC(C)C(C#N)(C#N)C1(C#N)C#N)N(C)C (stereo not drawn),8,86*,-11,102*,93*,1
CC1=NN(c2nc(-c3ccccc3)cs2)C(=O)C1,66*,6,55*,2,10,1
O=C(Nc1ccc(Cc2ccncc2)cc1)C1CCC(N2C(=O)C3C4C=CC(C5CC45)C3C2=O)CC1 (stereo not drawn),47,40,53*,40,75,-13
Cc1ccc(S(=O)(=O)N2C[C@H]3C(=O)C[C@@H](c4ccccc4)N(S(=O)(=O)c4ccccc4C)[C@H]3C[C@H]2c2ccccc2)cc1,11,·,11,6,24,·
COc1ccc(-c2nsc3c(N4CCCC4)ncnc23)cc1,95*,25,66*,6,27,25
NC(=O)c1sc2nccc(Nc3ccccc3)c2c1N,5,-19,-6,-41,-8,65*
Nc1nc(SCC(=O)Nc2ccc([N+](=O)[O-])cc2)[nH]c(=O)c1NC(=O)c1ccc(Br)cc1,-21,2,-12,-5,-9,-5
O=C(CN1C(=O)/C(=C/c2ccccc2)SC1=S)N1CCN(CCc2ccccn2)CC1,-12,10,-10,74*,-36,0
COc1cc(C(=O)Nc2nnc(C)s2)c([N+](=O)[O-])cc1OC,6,12,-2,5,-4,-3
Cc1ccnc(NC(=O)c2ccc3c(c2)OCO3)c1,55*,-75,15,-127,17,13
CCC(NC(=O)Nc1nnc(C(F)(F)F)s1)(C(F)(F)F)C(F)(F)F,43,47,64*,33,83,46*
